Bioassay records (PubChem BioAssay)
EP2 modulator = EP2 receptor (human) modulation; actives 0.83% (n = 260,000); induction, % at 25 µM; P43116; EP2-expressing cells, cAMP HTRF FRET, PGE2 co-stimulation;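 active means compounds whose cAMP rise, as percent of the full-agonist control response, exceeds 60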;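 further: rat C6 glioma line stably carrying human EP2 under a CMV promoter; the protocol text gives 20 µM as final concentration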
Target sequence (P43116 whole entry, looked up): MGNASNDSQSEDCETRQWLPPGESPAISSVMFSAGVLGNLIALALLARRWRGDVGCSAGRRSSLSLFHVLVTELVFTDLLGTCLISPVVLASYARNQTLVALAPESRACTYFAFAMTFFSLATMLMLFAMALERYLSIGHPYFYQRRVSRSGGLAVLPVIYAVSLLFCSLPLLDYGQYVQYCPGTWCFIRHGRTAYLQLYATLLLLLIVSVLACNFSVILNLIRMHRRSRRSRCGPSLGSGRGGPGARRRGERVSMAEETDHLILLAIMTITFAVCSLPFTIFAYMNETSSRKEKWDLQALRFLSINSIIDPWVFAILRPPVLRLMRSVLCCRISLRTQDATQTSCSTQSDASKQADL
CHT allo act = allosterically activates the human high affinity choline transporter; Q9GZV3; CHT-expressing cells, membrane potential dye, choline EC20; stronger effect = higher value; LV-AA mutant CHT in HEK293 cells; B-score at 10 µM; actives 0.49% (n = 310,000);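 active means initial fluorescence not abnormally high and integrated response B-score, plate-corrected, over 3 SD above library mean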
PGE2 EP2 inh = EP2 receptor (human) inhibition; inhibition, % at 25 µM; C6 glioma cells expressing human EP2, cAMP TR-FRET; cells stimulated with saturating PGE2; P43116; actives 0.52% (n = 260,000); AID 1422;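 active means percent inhibition above 40 after rounding to a whole number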;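 further: rat C6 glioma host cells with rolipram phosphodiesterase inhibitor present; the protocol text gives 20 µM as final concentration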
CHT block = human CHT choline transport inhibition; Q9GZV3; CHT-expressing cells, membrane potential dye, choline response; stronger effect = lower value; B-score at 10 µM; actives 0.86% (n = 310,000);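 active means B-score over 3 SD under the library average, and starting fluorescence ratio not unusually high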;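 further: choline stimulus applied at its EC90 after an EC20 pre-addition; B-score computed on integrated fluorescence ratio after choline addition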
CHT activ conf = confirmation of human choline transporter (CHT) activators; shares compounds with CHT allo act; actives 91% (n = 2,500); CHT-expressing cells, membrane potential dye fluorescence (FDSS); % of choline EC20–EC90 response window; HEK293 expressing CHT LV-AA mutant; choline added at its EC20; activation, % at 10 µM; AID 504833;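 active means primary screen active, with duplicate mean activation above negative control mean plus 3 SD, cut at about 11% in these data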
HEK293 MP dye = counter-screen for CHT activators: effect in parental HEK293 cells; shares compounds with CHT allo act; membrane potential dye fluorescence (FDSS); measured after EC20 choline addition; ratio readout change at 10 µM, hits read low; actives 62% (n = 2,500); AID 623908;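 active means duplicate-averaged ratio beyond 3 SD from buffer wells, up or down, though filed actives are nearly all decreases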
Hits are given with their value; 0 = inactive; - = not tested or not shown. This is a sample that favours compounds with a hit; in the whole collection about 2.1% have one here.

SMILES | EP2 modulator | CHT allo act | PGE2 EP2 inh | CHT block | CHT activ conf | HEK293 MP dye
C[n+]1cccc(C2C(C#N)=C(N)Oc3c2ccc2ccccc32)c1 (stereo unspecified) | 0 | 0 | 0 | 0 | 43 | -57
Cc1nnc(NCc2ccccc2)c2ccccc12 | 0 | 0 | 0 | 0 | - | -
CN(C)CCN(Cc1ccccc1)S(=O)(=O)c1ccc2c(c1)n(C)c(=O)c(=O)n2C | 0 | 12.1 | 0 | 0 | 73.9 | -81.2
CCCCCCSc1ccc([C@H]2N[C@@](CC(C)C)(C(=O)OC)[C@H]3C(=O)N(C)C(=O)[C@@H]23)cc1OC | - | 7.2 | - | 0 | 18 | 0
O=C1N=C(O)CN1/N=C/c1ccc(-c2ccc([N+](=O)[O-])cc2)o1 | 0 | 7.6 | 0 | 0 | 32 | -32
CC(=O)c1c(C)nc2sc3c(=N)n(N)cnc3c2c1-c1ccc(Cl)cc1 | 0 | 6.7 | 0 | 0 | 50 | -40
COc1ccccc1C1(NC(=O)c2cc(C(C)(C)C)[nH]n2)CCCC1 | 0 | - | 0 | - | - | -
O=C(NCCCCc1ccccc1)c1cc([N+](=O)[O-])cc([N+](=O)[O-])c1 | - | 0 | - | 0 | 49 | -24
CCn1c(SCC(=O)Nc2cccc(NC(=O)c3cccc(C)c3)c2)nnc1-c1cccs1 | 0 | - | 0 | - | - | -
NC1=NC(=O)C(CC(=O)Nc2c(F)c(F)cc(F)c2F)S1 (stereo unspecified) | 0 | - | 0 | - | - | -
CN1C2CCC1CC(OC(c1ccccc1)c1ccccc1)C2 (stereo unspecified) | 0 | 0 | 0 | 0 | - | -
COc1ccc(C(C)NC(=O)Cn2c(-c3cccs3)cc3cccnc32)cc1OC (stereo unspecified) | 0 | - | 0 | - | - | -
O=c1cc(Cl)c(-c2ccccc2)nn1Cc1ccc(Cl)cc1 | - | 0 | - | 0 | - | -
COC(=O)NC1SC(C)=NC1(O)c1ccccc1 (stereo unspecified) | 0 | - | 0 | - | - | -
COc1cccc(-n2c(Cc3csc(Nc4ccccc4)n3)nnc2SCC(N)=O)c1 | 0 | - | 0 | - | - | -
Cc1cc(NCCCO)n2nc(-c3cccs3)cc2n1 | 0 | 8.1 | 0 | 0 | 62 | -56
CCOc1ccc2nc(NC(=O)CSc3nc(N)cc(N)n3)sc2c1 | 0 | - | 0 | - | - | -
CC1CCCN(c2c3c(nc4ccccc24)CCCC3)C1 (stereo unspecified) | - | 0 | - | 0 | 20 | 0
Clc1ccc(C2(CN(Cc3ccncc3)C3CC3)CC2)cc1 | 0 | - | 0 | - | - | -
CC(C)(C)c1ccc(NS(=O)(=O)c2ccc(N)cc2)cc1 | 0 | 0 | 0 | 0 | - | -
COc1ccc(-c2cnc(NC(=O)COc3cccc4nsnc34)n2C)cc1 | 0 | - | 0 | - | - | -
CC(=O)N1CCN(C(=O)CN2N=C(C(C)(C)C)Cn3c(cc4ccccc43)C2=O)CC1 | 0 | - | 0 | - | - | -
O=C(NNC1=C(C(=O)C(F)(F)F)CCC1)c1ccccc1Cl | 0 | 0 | 0 | 0 | - | -
CCCCCCn1c(CN2CCN(CCO)CC2)nc2c1c(=O)n(C)c(=O)n2C | 0 | 8.1 | 0 | 0 | 60 | -56
CN(C)CCNc1nc(-c2ccco2)c2c(c1C#N)CC(C)(C)OC2 | 0 | 11 | 0 | 0 | 65 | -91
SMILES | EP2 modulator | CHT allo act | PGE2 EP2 inh | CHT block | CHT activ conf | HEK293 MP dye
O=C(COc1ccccc1)NCC(c1ccco1)N1CCN(c2ccccc2)CC1 (stereo unspecified) | - | 8 | - | 0 | 45 | 0
CCN1CCN(c2cc(C)c3cc(NC(=O)c4ccncc4)ccc3n2)CC1 | 0 | 0 | 0 | 0 | 43 | -26
Cc1ccccc1-n1c(SCC(=O)NC(C)(C)C)nnc1-c1ccccn1 | 0 | - | 0 | - | - | -
CCc1cc(=O)oc2cc(C)cc(OC(C)C(=O)NCCCN3CCOCC3)c12 (stereo unspecified) | - | 0 | - | 0 | 43 | -33
O=C(Cc1ccsc1)N1CCC[C@@H](Cn2nc(-c3cccs3)ccc2=O)C1 | 0 | - | 0 | - | - | -
CCc1nc(SCC(=O)Nc2nc(C)c(C)s2)c2c(C)c(C)sc2n1 | 0 | - | 0 | - | - | -
Cc1sc2ncn3cnnc3c2c1C | 0 | 0 | 0 | 0 | 45 | -41
Cc1ccccc1/C=C/C1=NCCN1 | 0 | 7.2 | 0 | 0 | 40 | -38
O=C1CC(c2ccccc2)NC(=O)N1 (stereo unspecified) | 0 | 0 | 0 | 0 | - | -
Cc1ccc(NC(=O)C2CC(=O)OC23CCCCC3)cc1C (stereo unspecified) | 0 | - | 0 | - | - | -
CCCN(CC(=O)Nc1ccccc1Br)CC(=O)Nc1ccc(F)c(F)c1F | 0 | 0 | 0 | 0 | 18 | 0
N=c1c(C(=O)NC2CCCC2)cc2c(=O)n3ccccc3nc2n1C1CCCCC1 | - | 0 | - | 0 | 48 | -35
Cc1cc(C)c2[nH]c(=O)c(CN(C(=O)Nc3ccc(C(C)C)cc3)C3CC3)cc2c1 | 0 | - | 0 | - | - | -
CC(C)(C)NC(=O)c1oc2ccccc2c1COc1ccccc1 | 0 | 0 | 0 | 0 | 32.8 | 0
O=C(O)c1cccc2c1-c1ccccc1/C2=N\Nc1ccccc1 | - | 0 | - | 0 | - | -
COC(=O)c1c(NC(=O)c2ccccc2)sc2c1C(C(=O)OC)CC2 (stereo unspecified) | 0 | - | 0 | - | - | -
CCN1C(=O)c2cccc3c(S(=O)(=O)NCCCN4CCOCC4)ccc1c23 | 0 | 7 | 0 | 0 | 59 | -54
CCN(CC)CCNc1cc(C)c(C#N)c2nc3ccccc3n12 | - | 0 | - | 0 | 42 | -81
CC(C)CSc1nsc(N)n1 | 0 | 0 | 0 | 0 | 27 | 0
Cc1cc(OCC(=O)NCCCn2ccnc2)c2c(C)c(C)c(=O)oc2c1 | - | 0 | - | 0 | 41 | -64
CCc1cc(=O)oc2cc(C)cc(OC(C)C(=O)NC3CCN(Cc4ccccc4)CC3)c12 (stereo unspecified) | - | 0 | - | 0 | 54 | -45
C#CCOc1ccccc1CN1CCC(NC(C)=O)(c2ccc(F)cc2)CC1 | 0 | - | 0 | - | - | -
CCCCNc1cc(C)nc(NCc2ccccc2)n1 | 0 | 9.2 | 0 | 0 | 33 | 0
CCC1CCCCN1C(=O)Cn1nc(C)n2c(cc3sccc32)c1=O (stereo unspecified) | 0 | - | - | - | - | -
CCOC(=O)Nc1sc(C)c(C)c1C(=O)OCC | 0 | 0 | 0 | 0 | - | -
SMILES | EP2 modulator | CHT allo act | PGE2 EP2 inh | CHT block | CHT activ conf | HEK293 MP dye
CCC(c1nnnn1C1CCCC1)N(CCN1CCOCC1)Cc1cc2cc(C)ccc2[nH]c1=O (stereo unspecified) | 0 | - | 0 | - | - | -
COCCCn1c(SCC(=O)NCc2ccco2)nnc1-c1ccco1 | 0 | - | 0 | - | - | -
Cc1cc(C)n(-c2nc3ccccc3nc2N2CCCCCC2)n1 | 0 | 0 | 0 | 0 | 17 | 0
O=C(N/N=C/c1ccco1)c1ccc(N2CCCC2=O)cc1 | 0 | 7.73 | 0 | 0 | 59.4 | -70.5
CCC1=Nc2ccc(Br)cc2C(c2ccccc2)N1CC(=O)OC (stereo unspecified) | 0 | 11.2 | 0 | 0 | 13.6 | 0
CC(C)CC(=O)NC(=S)Nc1cccc2nsnc12 | 0 | - | 0 | - | - | -
OCCCNc1ncnc2sc3c(c12)CCN(Cc1ccccc1)C3 | - | 6.2 | - | 0 | 49 | -53
CCOc1ccc(Nc2c3c(nc4ncnn24)CC(C)CC3)cc1 (stereo unspecified) | 0 | 0 | 0 | 0 | - | -
O=C(NCC1CC1)[C@@H]1C[C@H]1[C@@H](NP(=O)(c1ccccc1)c1ccccc1)c1ccccc1 | 0 | 0 | 0 | 0 | 0 | 0
